# Screening data from PubChem BioAssay.
# HCMV antiviral: blocks human cytomegalovirus replication; HFF cells, HCMV-luciferase reporter, 72 h; hits give low values; activity change, negative = inhibition, % at 57.5 µM; 4.5% of 410,000 active; in the data active means activity change below about -60%; inconclusive means no clear call, values can overlap the other calls; inactive means above about -39%; further: on the % scale 0 is the no-effect control and ±100 the full control effect
#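 Steps: HFFs plated, 16 h 37C; compounds added; HCMV-luciferase added to MOI 1 PFU/cell; 72 h 37C; OneGlo reagent, 5 min room temperature; luminescence read, normalized to controls.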
# Sm TGR block: blocks Schistosoma mansoni thioredoxin glutathione reductase; AID 485364; 3% of 360,000 active; Potency, µM (top dose mostly 114 µM), for inactives: at the highest dose activity change, negative = inhibition, actives largely listed as inhibitors; Q962Y6; purified TGR, DTNB reduction, TNB absorbance 405 nm; further: potency means the concentration at half of the fitted maximal effect; on the % scale 0 is the no-effect control and ±100 the full control effect; nearly all actives have a fitted effect of over 60% in size
#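 Kinetic colorimetric format: TGR-catalysed, NADPH-driven DTNB reduction monitored via TNB absorbance. Enzyme dispensed at 20 nM; compound exposure 15 min at room temperature before reaction start.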
# Pf growth 96h: P. falciparum growth inhibition at 96 hour, primary screen for plastid delayed-death inhibitors. Potency, µM (highest dose often 28.7 µM), inactives show at the top dose activity change, negative = inhibition, actives largely listed as inhibitors. AID 504834. P. falciparum luciferase reporter growth, 96 h. 6.9% of 320,000 active; further: potency means the concentration at half of the fitted maximal effect; on the % scale 0 is the no-effect control and ±100 the full control effect
#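 Parasite growth measured via integrated firefly luciferase reporter in P. falciparum. Infected erythrocytes at 2% hematocrit, 0.05% parasitemia final were treated 96 hours at 37 C under 5% CO2, and luminescence was read.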
# SARS PLpro yeast: SARS-CoV PLP inhibition in yeast; S. cerevisiae expressing SARS-CoV PLpro, growth rescue; 0.19% of 330,000 active; Potency, µM (titrated, usually from 32.9 µM), without a hit: at the top dose activity, positive = growth rescue, hits mostly activators; calls by dose curve; further: potency means the concentration at half of the fitted maximal effect; 0% is about no effect; nearly all actives have a fitted effect of over 55% in size
# Pf growth 48h: inhibits P. falciparum growth in the first generation, 48 h. P. falciparum luciferase growth in erythrocytes, 48 h. Potency, µM (top dose mostly 28.7 µM), for inactives: top-dose activity change, negative = inhibition, actives largely listed as inhibitors. 5.9% of 310,000 active. AID 504832; further: potency means the concentration at half of the fitted maximal effect; on the % scale 0 is the no-effect control and ±100 the full control effect
#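 Luminescence readout; reporter = integrated firefly luciferase in P. falciparum. RBC culture at 2% hematocrit, 0.1% parasitemia final, 37 C/5% CO2; decreased signal taken as growth inhibition.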
# HCV inhibitor: inhibitors of hepatitis C virus infection; AID 651820; 3.4% of 340,000 active; Potency, µM (highest dose often 41.8 µM), inactives show at the highest dose activity change, negative = inhibition, usual class: inhibitors; Huh7.5.1 HCVcc-Cre infection, luciferase reporter, 44 h; further: potency means the concentration at half of the fitted maximal effect; on the % scale 0 is the no-effect control and ±100 the full control effect
#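 Reporter virus HCVcc-Cre (~0.5 moi) infects cells exposed to compound; seeding density 1,000 cells/well with 4 h settling beforehand. Luminescence, 15 sec read, taken 44 h post-infection following a 15 min RT substrate incubation.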
# Numbers without * were called inactive; ? = inconclusive; . = no result given; ! = not active in a repeat. A selection: hits, their analogues and other compounds. The true share with any hit is near 15%. Unless noted, the call rests on the fitted dose curve; in most records, active means well fitted curve in the direction sought with a large enough effect; inconclusive means small, poorly fitted or top-dose-only effect, or another doubt; inactive means no such curve, though single readings can be large; an effect the other way counts as inactive or inconclusive.
SMILES,HCMV antiviral,Sm TGR block,Pf growth 96h,SARS PLpro yeast,Pf growth 48h,HCV inhibitor
CCOc1ccccc1NC(=O)COC(=O)c1cnc(C)cn1,-15,1%,15%,5%,13%,8%
CCOC(=O)N1CCN(CC(=O)Nc2nccs2)CC1,-28,.,.,.,.,.
CN(C)C(CNC(=O)CSc1nc2ccccc2c(=O)n1Cc1ccco1)c1ccccc1 (centres undefined),-38,-27%,?,-3%,?,1%
Cn1c(C(=O)NC2CCCCC2)cc2c(=O)n(C)c3ccccc3c21,-27,-9%,10µM*,7%,.,?
Cc1cccc[n+]1CC(=O)N1c2ccccc2Sc2ccccc21,13,.,0%,?,3.7µM*,24%
Cc1cc(C(=O)CCl)c(C)n1CCc1ccc(Cl)cc1,-98*,7.9µM*,8.3µM*,-3%,?,10µM*
N#Cc1c(NC(=S)NC(=O)c2ccccc2)sc2c1CCN(CCc1ccccc1)C2,.,-20%,2.6µM*,3%,4.1µM*,-9%
CCOC(=O)N/N=C/c1ccc(OCCSc2ccc(Cl)cc2)c(OCC)c1,-8,3%,3.3µM*,-11%,1.9µM*,?
O=C(c1ccccc1F)N1CCN(C(=O)C2CC2)CC1,-14,-24%,?,3%,12%,25%
CC(=O)N1CCCc2cc(S(=O)(=O)N3CCN(c4ccc(F)cc4)CC3)ccc21,-26,-2%,.,.,.,.
CNC(=O)Nc1cccc(-c2cc(-c3c(Cl)cccc3Cl)no2)c1,-74*,2%,?,-7%,-20%,-24%
Cc1ccc(N2C(=O)N(CC(=O)N3CCCc4ccccc43)C(=O)C2C)cc1 (centres undefined),26,1%,61%,2%,22%,-2%
Cc1c(Cl)cccc1NC(=S)NCc1ccco1,?,?,0%,12%,-6%,?
CCOC(=O)C1CCN(C(=O)c2ccc3nc(-c4ccc(OC)cc4)c(-c4ccc(OC)cc4)nc3c2)CC1,0,-2%,8%,-3%,8.3µM*,25µM*
Cc1cc(C)c(NC(=O)C2CC(=O)N(C3CCCC3)C2)c(C)c1 (centres undefined),-72*,.,.,6%,.,-7%
COc1ccc(NC(=O)CC2C(=O)N(c3cccc(OC)c3)C(=O)N2C(C)C)cc1 (centres undefined),-27,5%,18%,0%,-17%,-1%
O=C(CCC(=O)N1CCOc2ccc(Cl)cc21)NCCCN1CCN(c2ccccc2F)CC1,-24,-6%,-23%,-6%,?,?
CCNS(=O)(=O)c1ccc2c(c1)NCC2,25,-1%,-1%,-1%,11%,6%
CCOC(=O)c1cc(-c2ccccc2)n(CCCC(=O)Nc2ccc(CC)cc2)c1C,?,-1%,.,.,.,.
NC(=O)c1cc(C(=O)c2ccc(Cl)cc2)c[nH]1,-1,5%,56%,-2%,20%,11%
O=C(Nc1cc(Cl)cc(Cl)c1)c1ccc(F)c(S(=O)(=O)N2CCN(c3ccccc3F)CC2)c1,-20,7%,.,.,.,.
O=C(NNc1ccc(Cl)cc1)C1CCC1,-13,-26%,?,-4%,?,21%
CCCCOc1ccccc1C1CC(=O)Nc2ccc3ccccc3c21 (centres undefined),-92*,7%,.,.,.,.
NCCCC[C@@H](C(=O)N1CCNCC1)n1cc([C@@H](N)CO)nn1,-12,6%,61%,4%,55%,5%
CC1Cn2c(nnc2-c2cccc(Cl)c2)S1 (centres undefined),-4,6%,?,7%,7%,-11%
O=S(=O)(NCCc1cn2ccsc2n1)c1ccc(Cl)cc1,-28,35µM*,.,.,.,.
